From PubChem BioAssay AID1159580 (chemical genetic matrix, 2015)
Where “and” joins values, the source holds several entries; their conditions need not be identical. Equal values may be shown once. Hit rate of the full screen: of about 5,500 compounds, about 2,000 (36%) were called active. Roughly 18% stayed inconclusive and do not appear here. Rule as the data show it: active = normalized growth mostly below about 0.91 (no sharp cut-off); inconclusive = no clear call, values can overlap the other calls; inactive = mostly above about 0.92. Some of the results follow.

Assay: chemical genetic growth profiling, strain panel (AID 1159580);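 also: tested at 20 µM; growth read once vehicle control cultures reached saturation at 30 °C; 1 = growth at the plate median or of vehicle wells; lower values mean less growth of the strain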
Conditions: S. cerevisiae deletion strains, growth OD

Measured: normalized growth

Cc1cc(O)cc(O)c1C(=O)O
inactive: locus YAL021C, strain ccr4, stronger effect = lower value 0.972 | locus YAL026C, strain drs2, stronger effect = lower value 1.05 | locus YAL030W, strain snc1, stronger effect = lower value 1.02 | locus YBL061C, strain skt5, stronger effect = lower value 1.02 | locus YBR009C, strain hhf1, stronger effect = lower value 1.01 | locus YBR021W, strain FUR4, stronger effect = lower value 1.02 | locus YBR023C, strain chs3, stronger effect = lower value 1.02 | locus YBR171W, strain sec66, stronger effect = lower value 1.02 | locus YBR229C, strain ROT2, stronger effect = lower value 1.02 | locus YBR231C, strain swc5, stronger effect = lower value 1 | locus YBR279W, strain paf1, stronger effect = lower value 1.02 | locus YCL011C, strain gbp2, stronger effect = lower value 1.01 | locus YCL016C, strain dcc1, stronger effect = lower value 0.984 | locus YCL029C, strain bik1, stronger effect = lower value 1 | locus YCL061C, strain MRC1, stronger effect = lower value 1.03 | locus YCL069W, strain vba3, stronger effect = lower value 1.01 | locus YCR088W, strain abp1, stronger effect = lower value 1.02 | locus YDL005C, strain med2, stronger effect = lower value 1.03 | locus YDL035C, strain GPR1, stronger effect = lower value 1.04 | locus YDL040C, strain nat1, stronger effect = lower value 1.02 | locus YDL074C, strain BRE1, stronger effect = lower value 1.03 | locus YDL101C, strain DUN1, stronger effect = lower value 1 | locus YDL134C, strain PPH21, stronger effect = lower value 1.04 | locus YDL185W, strain tfp1, stronger effect = lower value 0.988 | locus YDL192W, strain arf1, stronger effect = lower value 1.04 | locus YDR001C, strain nth1, stronger effect = lower value 1.02 | locus YDR069C, strain doa4, stronger effect = lower value 1.03 | locus YDR101C, strain arx1, stronger effect = lower value 1.04 | locus YDR137W, strain rgp1, stronger effect = lower value 1.03 | locus YDR159W, strain sac3, stronger effect = lower value 1.06 | locus YDR162C, strain NBP2, stronger effect = lower value 1.01 | locus YDR195W, strain ref2 0.986 | locus YDR297W, strain sur2, stronger effect = lower value 1.02 | locus YDR318W, strain mcm21, stronger effect = lower value 1.01 | locus YDR334W, strain swr1, stronger effect = lower value 1.02 | locus YDR335W, strain msn5, stronger effect = lower value 1.02 | locus YDR388W, stronger effect = lower value 1 | locus YDR392W, strain spt3, stronger effect = lower value 0.897 | locus YDR502C, strain sam2, stronger effect = lower value 0.997 | locus YEL003W, strain gim4, stronger effect = lower value 1.01 | locus YEL037C, strain rad23, stronger effect = lower value 1.01 | locus YEL061C, strain CIN8 (second series), stronger effect = lower value 1.01 | locus YEL061C, strain CIN8, stronger effect = lower value 1.01 | locus YER015W, strain faa2, stronger effect = lower value 1.01 | locus YER016W, strain bim1, stronger effect = lower value 1.02 | locus YER110C, stronger effect = lower value 0.982 | locus YER111C, strain swi4, stronger effect = lower value 1.01 | locus YER155C, strain BEM2 (second series), stronger effect = lower value 1.02 | locus YER155C, strain BEM2, stronger effect = lower value 1 | locus YER167W, strain BCK2, stronger effect = lower value 1.01 | locus YFR010W, strain ubp6, stronger effect = lower value 1.02 | locus YGL078C, strain dbp3, stronger effect = lower value 0.964 | locus YGL086W, strain mad1, stronger effect = lower value 1.01 | locus YGL167C, strain pmr1, stronger effect = lower value 1.02 | locus YGL173C, strain kem1, stronger effect = lower value 1.04 | locus YGL227W, strain vid30, stronger effect = lower value 1.01 | locus YGL240W, strain doc1, stronger effect = lower value 1.02 | locus YGL248W, strain PDE1, stronger effect = lower value 1.03 | locus YGL253W, strain hxk2, stronger effect = lower value 1.05 | locus YGR078C, strain PAC10, stronger effect = lower value 1.03 | locus YGR135W, strain pre9, stronger effect = lower value 0.96 | locus YGR252W, strain gcn5, stronger effect = lower value 1.06 | locus YHR013C, strain ard1, stronger effect = lower value 1.02 | locus YHR027C, strain rpn1, stronger effect = lower value 1.01 | locus YHR030C, strain SLT2, stronger effect = lower value 1.1 | locus YHR079C, strain IRE1 (second series), stronger effect = lower value 1 | locus YHR079C, strain IRE1, stronger effect = lower value 1.08 | locus YHR094C, strain hxt1, stronger effect = lower value 1.01 | locus YHR129C, strain ARP1, stronger effect = lower value 1.02 | locus YHR142W, strain chs7, stronger effect = lower value 1.01 | locus YHR200W, strain rpn10, stronger effect = lower value 1 | locus YIL066C, strain RNR3, stronger effect = lower value 1.03 | locus YIL073C, strain SPO22, stronger effect = lower value 1 | locus YIL125W, strain kgd1, stronger effect = lower value 0.993 | locus YIR030C, strain dcg1, stronger effect = lower value 1.01 | locus YJL092W, strain hpr5, stronger effect = lower value 1.02 | locus YJL095W, strain BCK1 (second series), stronger effect = lower value 1.02 | locus YJL095W, strain BCK1, stronger effect = lower value 1.04 and 1.07 | locus YJL115W, strain asf1, stronger effect = lower value 1.02 | locus YJL129C, strain trk1, stronger effect = lower value 1.03 | locus YJL134W, strain LCB3, stronger effect = lower value 1.01 | locus YJL154C, strain vps35, stronger effect = lower value 1.01 | locus YJL164C, strain tpk1, stronger effect = lower value 0.997 | locus YJL166W, strain qcr8, stronger effect = lower value 1.03 | locus YJL168C, strain set2, stronger effect = lower value 1.02 | locus YJL187C, strain SWE1 (second series), stronger effect = lower value 1.01 | locus YJL187C, strain SWE1, stronger effect = lower value 1.02
